# Most compounds without a hit are left out; they make up all but 7.2% or so of the library.
# RE007 growth inh – less growth of the S. pombe RE007 Vpr strain; S. pombe RE007 Vpr strain, BacTiter-Glo ATP luminescence, 24 h; Potency, µM (titrated, usually from 92.2 µM), without a hit: top-dose activity change, negative = less growth, usual class: inhibitors; hit rate 0.21% among 360,000; AID 651644; active means well fitted falling curve with a large enough effect; inconclusive means small, poorly fitted or top-dose-only effect; inactive means no such curve, though single readings can be large or run the other way; further: nearly all actives have a fitted effect of over 50% in size
#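 Fission yeast RE007 carrying one integrated HIV-1 vpr copy, seeded at OD 0.01 in PMG+AL medium with 23 nL pinned compound. Grown 24 h at 30 degrees; viability read by BacTiter-Glo luminescence after 5 min.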
# HCV inhibitor – inhibitors of hepatitis C virus infection; Huh7.5.1 HCVcc-Cre infection, luciferase reporter, 44 h; AID 651820; Potency, µM (highest dose often 41.8 µM), inactives show at the highest dose activity change, negative = inhibition, hits mostly inhibitors; hit rate 3.4% among 340,000
#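 HCVcc-Cre virus at an moi near 0.5 was added right after compound to cells cultured 4 h from seeding (1,000 cells/well). Luciferase activity was determined 44 h later, 15 min after substrate addition at RT.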
# FMDV antiviral – foot and mouth disease virus antiviral activity. FMDV antiviral cell-based qHTS. AID 1159524. hit rate 1.2% among 410,000. Potency, µM (doses to about 57.9 µM), inactives show at the top dose activity change, negative = inhibition, most hits filed as inhibitors; calls by dose curve; tested in HEK293T cells; further: read-out not given here; nearly all actives have a fitted effect of over 45% in size
# Lassa entry inh – blocks Lassa virus binding to or entry into cells; Lassa virus pseudotype entry inhibition, cell reporter; Potency, µM (doses to about 37.9 µM), for inactives: top-dose activity change, negative = inhibition, most hits filed as inhibitors; hit rate 1.2% among 300,000; calls by dose curve; tested in HEK293 cells; further: nearly all actives have a fitted effect of over 50% in size
# Marburg entry inh – inhibitors of Marburg virus binding or cell entry. Marburg virus pseudotyped entry inhibition, cell reporter. Potency, µM (top dose mostly 37.8 µM), for the others: at the highest dose activity change, negative = inhibition, actives largely listed as inhibitors. hit rate 1.8% among 300,000; calls by dose curve; tested in HEK293 cells
# Sm TGR inh – S. mansoni TGR enzyme inhibition. Q962Y6. purified TGR, DTNB reduction, TNB absorbance 405 nm. Potency, µM (top dose mostly 114 µM), for the others: top-dose activity change, negative = inhibition, most hits filed as inhibitors. hit rate 3% among 360,000. AID 485364; further: nearly all actives have a fitted effect of over 60% in size
#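 Kinetic colorimetric format: TGR-catalysed, NADPH-driven DTNB reduction monitored via TNB absorbance. Enzyme dispensed at 20 nM; compound exposure 15 min at room temperature before reaction start.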
# * marks the source's active call; other numbers are inactive results; u = inconclusive; x = not tested or not shown; ! = not active in a repeat; [ ] = another dose, or the depositor's remark. Unless noted, the call rests on the fitted dose curve; in most records, active means well fitted curve in the direction sought with a large enough effect; inconclusive means small, poorly fitted or top-dose-only effect, or another doubt; inactive means no such curve, though single readings can be large; an effect the other way counts as inactive or inconclusive. On the % scale 0 is the no-effect control and ±100 the full control effect; potency means the concentration at half of the fitted maximal effect.
SMILES,RE007 growth inh,HCV inhibitor,FMDV antiviral,Lassa entry inh,Marburg entry inh,Sm TGR inh
Cc1ccccc1S(=O)(=O)Cc1ccc(C(=O)N(C)C2CCCCC2)o1,10%,-8%,2%,x,x,25µM*
Cc1ccc(-n2c(C)cc(C(=O)COC(=O)c3c(C)noc3C)c2C)cc1,8%,0.32µM*,-15%,u,u,2%
CCN(CC)S(=O)(=O)c1ccc2c(c1)N(CC(=O)Nc1cccc(C(C)=O)c1)C(=O)CO2,x,x,9%,-1%[46.1 µM],u,-3%
CCCc1ccc(Oc2cc(C)nc(N3CCOCC3)n2)cc1,1%,u,-1%,u,-19%,9%
CC(=O)c1ccc(S(=O)(=O)Nc2cccc(-c3ccc(N4CCCCCC4)nn3)c2)cc1,x,x,42%,11%[46.1 µM],x,3%
O=C(Nc1ccc(C(=O)N2CCCc3ccccc32)cc1)c1cccs1,4%,-25%,-5%,-27%[46.1 µM],11µM*,10%
COc1ccc2c(c1)CCc1c(C(=O)Nc3c(C)nn(Cc4ccccc4)c3C)noc1-2,-2%,8.9µM*,28µM*,6%[46.1 µM],12%[46.1 µM],89µM*!
CC(C)CN1CCN(C(=O)CCc2nnc(Cc3c[nH]c4ccccc34)o2)[C@@H](C)C1=O,-14%,13%,14%,-18%[46.1 µM],25%[46.1 µM],20µM*
COc1ccc(NC(=O)c2cccc(Oc3ccccc3)c2)cn1,-8%,u,11%,u,7.9µM*,-1%
COCCn1c(SCC(=O)Nc2ccc(S(N)(=O)=O)cc2)nc2ccccc21,10%,2%,-4%,-36%,u,-1%
Cc1ccc(Cc2c(C)nc3nc(SCC(=O)NCCCN4CCCCCC4)nn3c2C)cc1,-19%,u,-9%,7%[46.1 µM],u,u
Cc1ccc(S(=O)(=O)N/N=C/c2cc([N+](=O)[O-])ccc2O)cc1[N+](=O)[O-],-16%,7%,56%,3%,u,28µM*
COc1cccc(C(=O)NC(=S)Nc2cccnc2)c1,-21%,u,14%,14%,-1%,56µM*
CC(C)[C@@H]1C(=O)N(S(C)(=O)=O)[C@H]2CCN(C(=O)/C=C\CN3CCCCC3)[C@@H]12,x,x,-7%,x,x,x
COC(=O)N1C(=O)[C@@](CC(C)C)(c2ccccc2)N1C(=O)OC,x,x,x,x,x,3.5µM*
CNC(=O)c1c(C)[nH]c(=S)c(C#N)c1-c1ccco1,20%,8%,-4%,x,x,32µM*
O=C(CN1CCN(c2ccccc2F)CC1)c1c[nH]c2ccc(F)cc12,2%,u,-17%,u,12µM*,-19%
Cc1ccc(-c2c(C(=O)Nc3ccc(F)c(F)c3)oc(=O)c3ccccc23)cc1,x,x,-12%,u,1%[46.1 µM],2%
COc1ccc2sc(-c3ccc(N(C)C)cc3)c(C#CC(C)(C)O)c2c1,-24%,3.2µM*,-6%,x,x,-2%
COc1ccc(Nc2nnc(SCC(=O)N(CC(C)C)C3CCS(=O)(=O)C3)s2)cc1 (centres undefined),u,x,27%,x,x,x
O=C(Nc1ccccc1)C1=C[C@@H](C2CC2)C[C@@H](OCc2ccc(CO)cc2)O1,-22%,0.56µM*,55%,x,x,-5%
COc1ccc(OC)c(NC(=O)CSc2nc(=O)n(CCN(C)C)c3c2CCC3)c1,x,x,-11%,20%[46.1 µM],x,7%
Cc1nc2cncnc2n(C2CC2)c1=O,x,x,-14%,x,x,x
CC(=O)OCCNc1cc(SC(C)C)c2nonc2c1[N+](=O)[O-],1%,-24%,u,u,0%[46.1 µM],-23%
CCCc1nc2ccccc2c(C(=O)OCC(=O)Nc2ccc(S(=O)(=O)N3CCOCC3)cc2)c1CC,-6%,8.9µM*,u,u,u,-10%
SMILES,RE007 growth inh,HCV inhibitor,FMDV antiviral,Lassa entry inh,Marburg entry inh,Sm TGR inh
CCC(=O)OC1=CN(Cc2ccccc2)S(=O)(=O)c2ccccc21,x,x,14%,-8%[46.1 µM],5%[46.1 µM],-9%
CCOc1ccccc1NC(=O)N1CC(CC)Oc2ccccc21 (centres undefined),x,x,-13%,-17%[46.1 µM],x,u
O=C(CNc1ccc2ccccc2c1)N/N=C/c1ccc([N+](=O)[O-])o1,1%,u,16%,-9%,-15%[46.1 µM],-35%
COc1ccc(C(CNC(=O)c2cc3c(s2)CCC(C)C3)N2CCCC2)cc1 (centres undefined),0%,10µM*,9%,x,x,-20%
CCc1ccc(NC(=O)CC(c2ccc(C)cc2)N2Cc3ccccc3C2=O)cc1 (centres undefined),x,x,28%,15%[46.1 µM],x,3%
O=c1cc(-c2ccccc2)[nH]c2nc3ccccc3n12,-16%,-13%,-39%,u,5.8µM*,5%
COc1ccc(CN(C)CC2CCCN(CCc3ccc(Cl)cc3)C2)cc1OC (centres undefined),-15%,10µM*,-15%,u,2.2µM*,0%
CCCCNC(=O)C(CC)Sc1nnc(-c2ccc(OC)c(OC)c2)c(-c2ccc(OC)c(OC)c2)n1 (centres undefined),x,x,11%,-12%[46.1 µM],x,-3%
COC(=O)c1cccc(C(=O)N2CCc3c(cnc(C)c3CNC(=O)/C=C/c3cccs3)C2)c1,x,x,-8%,x,x,x
COc1ccc(Cn2c(C)nc3c(c2=O)c2nc4ccccc4nc2n3Cc2ccco2)cc1,8%,u,-22%,x,8%,x
COc1ccc(CNC(=O)C2CCCN(S(=O)(=O)N(C)c3ccc(F)cc3)C2)cc1OC (centres undefined),x,x,13µM*,-9%[46.1 µM],x,7%
N#C/C(=C/c1ccc(N2CCCCC2)o1)c1cccc(F)c1,-21%,-5%,-13%,u,u,2.5µM*
COCCN1Cc2cccc(C(=O)Nc3ccc(C(=O)OC)cc3)c2C1=O,x,x,-1%,8%[46.1 µM],1%[46.1 µM],-3%
O=C(NNc1c2ccccc2nc2ccccc12)c1ccc(O)cc1,-4%,10µM*,-5%,u,5.8µM*,-2%
Cc1cc(C)c(C(=O)Nc2ccc3c(c2)OCCO3)c(C)c1,-7%,x,41%,x,x,x
O=C(Nc1ccc(-c2nc3cccnc3s2)cc1)c1cccnc1Cl,20%,6.3µM*,3%,3.5µM*,u,16%
O=C1CC(N2CCOCC2)C(=O)N1CCN1C(=O)CC(N2CCOCC2)C1=O (centres undefined),-7%,11%,11%,u,10%,-24%
